From PubChem BioAssay
This is a sample that favours compounds with a hit; in the whole collection about 3.9% have one here.
Bead autofluor = flagged as autofluorescent in microsphere protease counterscreen; compound autofluorescence counterscreen, microsphere flow cytometry; active compounds read high; fluorescence intensity (concentration not given with the values); 360,000 compounds, 3.1% hits; in the data active = fluorescence intensity above about 16000; inconclusive = no clear call, values can overlap the other calls
VHR inh abs = VHR1 phosphatase inhibitors, primary screen, biochemical, absorbance, uHTS | Dual specificity protein phosphatase 3 (Homo sapiens), P51452 | recombinant VHR phosphatase, pNPP absorbance | inhibition, % at 13.3 µM | 290,000 compounds, 0.52% hits | AID 1654, 2009; in the data active = inhibition above about 50%
BoNT-F LC inh = BoNT/F light chain protease inhibitors, primary screen, biochemical, flow cytometry, MLPCN library; Botulinum neurotoxin type F light chain protease (Clostridium botulinum); Multiplex microsphere protease cleavage assay; 360,000 compounds, 0.22% hits; inhibition, % at 10 µM; in the data active = inhibition above about 35%, passing the limit was not always enough; inconclusive = no clear call, values can overlap the other calls; note: plate controls were buffer without enzyme for full effect and enzyme alone for no effect
BoNT A protease = BoNT/A light chain protease inhibitors, primary screen, biochemical, flow cytometry, MLPCN library | 360,000 compounds, 0.17% hits | multiplex microsphere protease substrate cleavage | AID 588499, 2011 | inhibition, % at 10 µM; note: plate controls were buffer without enzyme for full effect and enzyme alone for no effect
3CLpro inhibitor = SARS-CoV 3CLpro protease inhibitors, primary screen, biochemical, quenched FRET; Replicase polyprotein 1ab (Severe acute respiratory syndrome coronavirus), P0C6X7; recombinant SARS-CoV 3CLpro, quenched FRET peptide cleavage; inhibition, % at 6 µM; 290,000 compounds, 0.14% hits; AID 1706, 2009; in the data active = inhibition above about 12%
Anthrax LF inh2 = Bacillus anthracis LF protease inhibitors, primary screen, biochemical, multiplex microsphere, MLPCN library; 360,000 compounds, 0.12% hits; multiplex microsphere protease cleavage assay; inhibition, % at 10 µM; AID 588501, 2011; note: plate controls were buffer without enzyme for full effect and enzyme alone for no effect
Starred values were filed as active, the others as inactive. Cut-off read from the data, not from the text of the source, unless noted: active = inhibition above about 30%; inconclusive = no clear call, values can overlap the other calls; inactive = below that.

For COc1ccc(CN=CC2=C(O)CNC2=O)cc1 the results were Bead autofluor 4738, VHR inh abs 19.9, BoNT-F LC inh 4.5, BoNT A protease 0.4, 3CLpro inhibitor 3.4 and Anthrax LF inh2 1.3.
Cc1nn(-c2ccccc2)c2sc(C(=O)NNC(=O)COc3ccccc3)cc12 was read as Bead autofluor 22047*, VHR inh abs 10.3, BoNT-F LC inh 1.1, BoNT A protease inconclusive, 3CLpro inhibitor 1.1 and Anthrax LF inh2 -5.4.
`CC(Nc1ccccc1N1CCCCC1)C(=O)N1CCc2ccccc21` (stereo not drawn) gave Bead autofluor 4522, VHR inh abs 3.9, BoNT-F LC inh -3.9, BoNT A protease -0.1, 3CLpro inhibitor 1.7 and Anthrax LF inh2 -4.7.
For CC(C)(C)c1ccc(-n2ncc3c2CCCC3NC(=O)c2ccncc2)cc1 (stereo not drawn) the results were Bead autofluor 6800, VHR inh abs 9.6, BoNT-F LC inh -5.9, BoNT A protease -2.7, 3CLpro inhibitor 2.4 and Anthrax LF inh2 -0.8.
For Nc1nc2ccc(Cl)cc2cc1C(=O)NCCc1c[nH]c2ccccc12 the results were Bead autofluor 5507, BoNT-F LC inh 0.7, BoNT A protease -0.2 and Anthrax LF inh2 -5.9.
Screening OC(COCc1ccccc1)Cn1cnc2ccccc21 (stereo not drawn) returned Bead autofluor 16259*, VHR inh abs 31.1, BoNT-F LC inh -1.2, BoNT A protease inconclusive, 3CLpro inhibitor 1.2 and Anthrax LF inh2 0.1.
`OC(COc1cccc2ccccc12)CN1CCN(c2ccccc2)CC1` (stereo not drawn) gave Bead autofluor 3158, VHR inh abs 24.4, BoNT-F LC inh 2.5, BoNT A protease 1.2, 3CLpro inhibitor -2.5 and Anthrax LF inh2 7.9.
`CCC(C)NC(=O)c1ccc(CSCc2ccc(Cl)cc2)o1` (stereo not drawn) gave Bead autofluor 3616, VHR inh abs 74.1, BoNT-F LC inh -8.5, BoNT A protease 0.1, 3CLpro inhibitor 2.9 and Anthrax LF inh2 24.8.
For COc1ccc(-c2ccnc3nc(N4CCN(c5ccccc5)CC4)nn23)cc1 the results were Bead autofluor 22429*, VHR inh abs -3.7, BoNT-F LC inh -2.3, BoNT A protease inconclusive, 3CLpro inhibitor 4.2 and Anthrax LF inh2 -11.1.
`O=C(C[n+]1cc(Br)cc2ccccc21)c1ccc(Cl)cc1` gave Bead autofluor 6803, VHR inh abs -1.2, BoNT-F LC inh 31.9, BoNT A protease 103.8*, 3CLpro inhibitor -2.0 and Anthrax LF inh2 20.4.
For O=C(c1ccc(Br)cc1)C1CCc2occc2C1=O (stereo not drawn) the results were Bead autofluor 22206*, VHR inh abs -0.8, BoNT-F LC inh 3.1, BoNT A protease 1.0, 3CLpro inhibitor 0.3 and Anthrax LF inh2 0.5.
`CCOc1ccccc1OCCCC(=O)NCCc1ccc(S(N)(=O)=O)cc1` gave Bead autofluor 6338, VHR inh abs 38.4, BoNT-F LC inh -1.5, BoNT A protease -1.6, 3CLpro inhibitor -5.1 and Anthrax LF inh2 -1.7.
O=C(c1ccco1)N(Cc1ccc([N+](=O)[O-])cc1)c1ccc(Br)cc1 was read as Bead autofluor 9767, VHR inh abs 26.1, BoNT-F LC inh -9.9, BoNT A protease -0.3, 3CLpro inhibitor 12.7* and Anthrax LF inh2 -8.6.
Screening Cc1ccc(SCc2nc3ccccc3n2CC(=O)Nc2c(C)cccc2C)cc1 returned Bead autofluor 22196*, VHR inh abs 10.6, BoNT-F LC inh 4.6, BoNT A protease 0.8, 3CLpro inhibitor 9.4 and Anthrax LF inh2 3.0.
CCC(/C=C1\Sc2ccc(OC)cc2N1CCO)=C\c1sc2ccc(OC)cc2[n+]1CCO was read as Bead autofluor 1224, VHR inh abs -8.3, BoNT-F LC inh -120.3, BoNT A protease 40.5*, 3CLpro inhibitor 0.4 and Anthrax LF inh2 -25.7.
For N#CCCCSc1ncccc1-c1nc2ccccc2[nH]1 the results were Bead autofluor 19935*, BoNT-F LC inh 1.4, BoNT A protease 1.5, 3CLpro inhibitor 2.8 and Anthrax LF inh2 -5.3.
For COC(=O)c1ccc(NC(=O)Cn2c(-c3nonc3N)nc3ccccc32)cc1 the results were Bead autofluor 4947, VHR inh abs -2.7, BoNT-F LC inh 2.0, BoNT A protease 0.1, 3CLpro inhibitor 6.0 and Anthrax LF inh2 -0.2.
Screening O=[N+]([O-])c1cc(S(=O)(=O)Nc2ccccc2)ccc1NCc1cccnc1 returned Bead autofluor 2462, VHR inh abs 59.9*, BoNT-F LC inh -4.1, BoNT A protease -0.4, 3CLpro inhibitor -4.4 and Anthrax LF inh2 -1.4.
For O=S1(=O)CC2(N3CCOCC3)CCCCC21 (stereo not drawn) the results were Bead autofluor 19624*, VHR inh abs 16.8, BoNT-F LC inh 1.2, BoNT A protease 1.5, 3CLpro inhibitor -0.4 and Anthrax LF inh2 -1.9.
For COc1cc(C(=O)Nc2cc(-c3ccccc3)[nH]n2)cc(OC)c1OC the results were Bead autofluor 20197*, VHR inh abs 5.9, BoNT-F LC inh 1.1, BoNT A protease inconclusive and Anthrax LF inh2 -15.4.
`CCCCn1ccnc1C(=O)c1cccc(S(=O)(=O)N2CC(C)CC(C)C2)c1` (stereo not drawn) gave Bead autofluor 16271*, VHR inh abs 11.6, BoNT-F LC inh -3.9, BoNT A protease -0.2, 3CLpro inhibitor 7.0 and Anthrax LF inh2 -7.9.
Screening COc1ccc(CCn2c(C)cc(C(=O)CN3C(=O)C(=O)N(Cc4ccco4)C3=O)c2C)cc1 returned Bead autofluor 2942, BoNT-F LC inh -10.5, BoNT A protease -0.5 and Anthrax LF inh2 -10.4.
For Cc1ccc(S(=O)(=O)N(C)CCN(C)S(=O)(=O)c2ccc(C)cc2)cc1 the results were Bead autofluor 3215, BoNT-F LC inh -1.2, BoNT A protease -0.3 and Anthrax LF inh2 5.2.
For CSc1ccccc1NC(=O)c1ccccc1N(C)S(C)(=O)=O the results were Bead autofluor 22950*, VHR inh abs 3.5, BoNT-F LC inh -4.7, BoNT A protease -1.8, 3CLpro inhibitor -2.9 and Anthrax LF inh2 -5.1.
Screening CCN(CC)c1ccc(N=Cc2c(O)n(CCc3ccc(OC)c(OC)c3)c(=O)[nH]c2=O)cc1 returned Bead autofluor 2155, VHR inh abs -26.1, BoNT-F LC inh 3.7, BoNT A protease 0.7, 3CLpro inhibitor 1.9 and Anthrax LF inh2 -0.5.
CCSc1nnc(-c2cccnc2)n1-c1ccc(Cl)c(C)c1 was read as Bead autofluor 17981*, VHR inh abs -15.9, BoNT-F LC inh 7.5, BoNT A protease 6.3, 3CLpro inhibitor -2.7 and Anthrax LF inh2 -7.5.
For CCCOC(=O)c1ccc(NC(=O)c2ccoc2C)cc1 the results were Bead autofluor 3398, VHR inh abs -4.6, BoNT-F LC inh 0.7, BoNT A protease -0.9, 3CLpro inhibitor 8.7 and Anthrax LF inh2 1.6.
